# From PubChem BioAssay (NCATS)
# Records with an inconclusive call do not appear. Active and inactive are the calls of the source. Unless noted, calls come from the whole dose curve; as a rule, active = well fitted curve in the direction sought with a large enough effect; inconclusive = small, poorly fitted or top-dose-only effect, or another doubt; inactive = no such curve, though single readings can be large; an effect the other way counts as inactive or inconclusive.
# Legend:
# [1] = molecular target: Lysosomal acid glucosylceramidase (Homo sapiens) (UniProt P04062); test: Glucocerebrosidase-p2 (AID 348; in the data active = potency below about 10 µM; note: potency is the fitted concentration of half-maximal effect); conditions: purified GBA, blue fluorogenic substrate, 40 min
# How it was run: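 Normal human glucocerebrosidase (0.2 nM) with blue fluorogenic substrate (80 uM final) in citrate/phosphate pH 5.9 with 10mM sodium taurocholate, 0.01% tween-20; 40 min RT, NaOH/glycine stop; fluorescence Ex 365/Em 440; AC50 from a titration from 0.6 nM upwards.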
# [2] = molecular target: Cytochrome P450 1A2 (Homo sapiens) (UniProt P05177); test: p450-cyp1a2 (AID 410; calls by dose curve; note: potency is the fitted concentration of half-maximal effect;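 for activity change, negative = inhibition: -100% = full effect of reference inhibitor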); conditions: recombinant CYP1A2, luciferin-ME demethylation, luminescence; series mostly up to 57 µM
# How it was run: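 20nM CYP1A2, 100uM Luciferin-ME (=Km), 100mM KPO4; cpd 10 min RT; +NADPH regen, 60 min RT; stop/detect 20 min; luminescence. Normalized to furafylline 57 uM = full inhibition.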
# [3] = molecular target: Glucocorticoid receptor (Homo sapiens) (UniProt P04150); test: GR-GFP Redistribution (AID 450;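 active = compounds whose dose series gives a full or clear partial fitted curve of increased nuclear translocation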; note: potency is the fitted concentration of half-maximal effect); conditions: U2OS GR-GFP nuclear translocation, laser cytometry, 2 h
# [4] = molecular target: Glucocorticoid receptor (Homo sapiens) (UniProt P04150); test: GR-EFC Redistribution (AID 451; calls by dose curve; note: potency is the fitted concentration of half-maximal effect); conditions: CHO-K1 GR-EFC translocation, beta-gal luminescence, 2 h
# How it was run: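 CHO-K1 cells expressing nuclear EA and GR-ED fragments of b-gal; compounds titrated up to 46 uM final, 2 h at 37 C. GR nuclear translocation read as complemented b-gal luminescence after 1 h RT detection.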
# [5] = molecular target: Mitogen-activated protein kinase 10 (Mus musculus) (UniProt Q61831); test: JNK3 AlphaScreen Assay (AID 530; active = well fitted curve in either direction with a large enough effect, not every such curve was filed as active;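 note: kinase came from lysate of stimulated human HepG2 cells; signal reports phosphorylation of biotinylated GST-cJun 1-79 at Ser73 with 10 µM ATP; % is set by controls: 0 for no effect and ±100 for the full control effect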); conditions: JNK3 lysate, c-Jun phosphorylation; series mostly up to 57.1 µM
# How it was run: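 HepG2 lysate (IL-1b/TNFa pre-activated) + biotin-GST-cJun 1-79 + anti-pSer73 cJun; cpd titration, 15 min RT; ATP 10 uM start; Tris pH 7.6, MgCl2, DTT, vanadate; beads in EDTA buffer; AlphaScreen.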
# [6] = molecular target: 3',5'-cyclic-AMP phosphodiesterase 4B (Homo sapiens) (UniProt Q07343); test: qHTS Assay for Inhibitors of PDE-IV (AID 607; active = well fitted activation curve with a large enough effect in the main read-out, with a control signal flat, not every such curve was filed as active; note: % of control where 0% means no effect); conditions: HEK293 ACTOne CNG channel cells, membrane potential fluorescence; series mostly up to 22.9 µM
# How it was run: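 ACTOne HEK293 cells carry a modified cAMP-gated CNG channel and express endogenous PDE4; plated 1000 cells/well, compounds up to 22.9 uM final. Membrane-potential dye fluorescence (ex 535/em 590) was read; parental cells received 10 uM forskolin + 100 uM RO 20-1724.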
# [7] = molecular target: Cytochrome P450 2C9 (Homo sapiens) (UniProt P11712); test: qHTS Assay for Inhibitors and Substrates of Cytochrome P450 2C9 (AID 883); conditions: recombinant CYP2C9, luciferin-H luminescence, 60 min; series mostly up to 57.1 µM; note: % is set by controls: 0 for no effect and ±100 for the full control effect; nearly all actives have a fitted effect of over 60% in size
# How it was run: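 10nM CYP2C9 + 100uM Luciferin-H (=KM), 25mM KPO4; cpd 10 min 37C; NADPH regen, 60 min 37C; stop/detect with P450 Glo-Buffer 20 min; luminescence. Norm. to 57uM sulphaphenazole as full inhibition.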
# [8] = qHTS Assay for Lipid Storage Modulators (AID 1519; calls by dose curve); conditions: Drosophila S3 cells, BODIPY lipid droplet/cell ratio, laser cytometry, cells loaded with oleic acid; for activity change, negative = inhibition: at 57.5 µM (top of the series)
# How it was run: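 Cells seeded at 5,000 per well were treated with compounds over a concentration series and loaded with oleic acid (400 uM, as added). Lipid droplet fluorescence (488 nm excitation, 500-530 nm channel) was read by laser-scanning cytometry and normalized to 20 uM Triacsin C.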
# [9] = molecular target: Dual specificity protein kinase CLK4 (Homo sapiens) (UniProt Q9HAZ1); test: qHTS Assay for Inhibitors of CDC-like Kinase 4 (Kinase-Glo Assay) (AID 1770); conditions: recombinant Clk4, Kinase-Glo ATP depletion luminescence; series mostly up to 66.7 µM; note: % is set by controls: 0 for no effect and ±100 for the full control effect; nearly all actives have a fitted effect of over 65% in size
# How it was run: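 Substrate mix (RS peptide 100 uM, ATP 1 uM) dispensed, compound pinned in, then Clk4 added to 25 nM final. Incubated 4.5 h at RT; Kinase-Glo reagent added, luminescence read after 5 min.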
# [10] = molecular target: Dual specificity protein kinase CLK4 (Homo sapiens) (UniProt Q9HAZ1); test: qHTS Assay for Inhibitors of CDC-like Kinase 4 (ADP-Glo Assay) (AID 1771); conditions: recombinant CLK4, ADP-Glo luminescence; series mostly up to 80 µM; note: % is set by controls: 0 for no effect and ±100 for the full control effect; nearly all actives have a fitted effect of over 70% in size
# How it was run: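 25 nM Clk4, 100 uM RS peptide, 1 uM ATP (final); 2 mM MgCl2, 0.5 mM EGTA, 2.5 mM DTT, 0.01% Triton X-100; 1 hr RT. ADP-Glo readout: ATP depletion 45 min, conversion/luciferase 30 min, luminescence.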
# [11] = molecular target: Dual specificity protein kinase CLK4 (Homo sapiens) (UniProt Q9HAZ1); test: qHTS Assay for Inhibitors of CDC-like Kinase 4 (ADP-FP Assay) (AID 1795); conditions: Transcreener ADP fluorescence polarization; series mostly up to 50 µM;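 note: recombinant human CLK4 phosphorylating RS repeat peptide at 1 µM ATP; % is set by controls: 0 for no effect and ±100 for the full control effect; nearly all actives have a fitted effect of over 60% in size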
# How it was run: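 Clk4 6.25 nM; RS peptide 100 uM; ATP 1 uM; 25 mM Tris pH 7.5, 10 mM MgCl2; 1 h reaction. ADP detected via antibody/orange tracer FP displacement; TG003 positive control.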
# [12] = Primary qHTS for small molecule stabilizers of the endoplasmic reticulum resident proteome: Secreted ER Calcium Modulated Protein (SERCaMP) assay (AID 1508630); conditions: SH-SY5Y GLuc-SERCaMP (Gaussia luciferase released on ER calcium loss) secretion, thapsigargin, luminescence; series mostly up to 38.4 µM; note: % is set by controls: 0 for no effect and ±100 for the full control effect
# How it was run: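 The SH-SY5Y reporter protocol was run at 3 concentrations up to 38.3 uM (primary) or 11 concentrations (follow-up): 16 h compound, 100 nM thapsigargin for 4 h, then extracellular luciferase luminescence.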
# [13] = molecular target: Cytochrome P450 3A4 (Homo sapiens) (UniProt P08684); test: qHTS Assay for Activators of Cytochrome P450 3A4 (AID 885); conditions: recombinant CYP3A4, Luciferin-PPXE luminescence, 60 min; series mostly up to 57.1 µM; note: nearly all actives have a fitted effect of over 65% in size
# How it was run: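 CYP3A4 activity: Luciferin-PPXE O-dealkylation, 25uM substrate, 200mM KPO4, RT throughout. Read-out is luciferase luminescence; higher values reflect activation.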
# [14] = qHTS Assay for Identification of Small Molecule Agonists for Hypoxia Response Element Signaling Pathway (AID 914; active = well fitted activation curve with a large enough effect in the signal ratio, with a control signal flat, not every such curve was filed as active; the % refers to the signal ratio; note: potency is the fitted concentration of half-maximal effect; for activation: % of control where 0% means no effect); conditions: ME-180 HRE-bla reporter, beta-lactamase ratio, CoCl2, 17 h; activation: stronger effect = higher value
# How it was run: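 AC50 values come from titration-series %Activity, taken as the 460/530nm ratio of CCF4 fluorescence (excitation 405nm). CellSensor HRE-bla ME-180 cells were treated 17 hours at 37 C with compound plus an EC50 level of CoCl2.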
# [15] = molecular target: Ubiquitin carboxyl-terminal hydrolase 1 (Homo sapiens) (UniProt O94782); test: Inhibitors of USP1/UAF1: Pilot qHTS (AID 504865); conditions: purified USP1/UAF1, Ub-rhodamine cleavage fluorescence; series mostly up to 54.9 µM;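 note: rhodamine fluorescence freed from ubiquitin-rhodamine substrate followed over time; top concentration of the series differs between compounds; % is set by controls: 0 for no effect and ±100 for the full control effect; nearly all actives have a fitted effect of over 35% in size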
# How it was run: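 In 50mM HEPES pH 7.8 containing 0.5mM EDTA, 1mM TCEP, 0.1 mg/ml BSA and 0.01% Tween-20, 1nM USP1/UAF1 is exposed to compound for 15 min, then Ub-Rho (150nM final) is added and fluorescence is read over time.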
# [16] = AP1 Signaling Pathway (AID 357; active = well fitted curve in either direction with a large enough effect, not every such curve was filed as active;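 note: ME-180 reporter cells stimulated with EGF at its EC50 level; % is set by controls: 0 for no effect and ±100 for the full control effect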); conditions: ME-180 AP-1-bla reporter, EGF-induced, beta-lactamase ratio, 5 h; at 7.69 µM (top of the series) unless noted
# How it was run: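 First, ME-180 AP-1-bla cells were cultured overnight at 37 °C in low-serum Opti-MEM. Next, titrated compounds with EC50 EGF were incubated 5 hours. Finally, CCF4 was added for 2.5 hours and the 460/530 nm ratio recorded.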
# [17] = Stat Signaling Pathway (AID 446; active = well fitted curve in either direction with a large enough effect, not every such curve was filed as active;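 note: ME-180 cervical cancer cells given 40 pM IL-6 alongside compound; SIE-controlled beta-lactamase reporter measured as 460/530 nm FRET emission ratio; % is set by controls: 0 for no effect and ±100 for the full control effect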); conditions: ME-180 (cervical carcinoma) SIE beta-lactamase reporter, IL-6 stimulated, 5 h; at 7.69 µM (top of the series) unless noted
# How it was run: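 Compound effects on IL-6-induced STAT reporter activity were measured in ME-180 cells. After overnight culture, cells were co-treated with 40 pM IL-6 for 5 hrs before beta-lactamase substrate loading at room temperature.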
# [18] = NFAT Signaling Pathway (AID 444; active = well fitted curve in either direction with a large enough effect, not every such curve was filed as active); conditions: Jurkat NFAT-bla M1, carbachol, beta-lactamase ratio, 5 h; at 7.69 µM (top of the series) unless noted
# How it was run: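 Jurkat cells with NFAT-driven β-lactamase reporter and co-expressed M1 receptor, stimulated with carbachol (final 1 uM, ~EC50), compound titration, 5 h at 37 °C. CCF4 loaded 1 h at RT; 460/530 nm ratio gave %activity and AC50.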
# [19] = molecular target: Cytochrome P450 2D6 (Homo sapiens) (UniProt P10635); test: qHTS Assay for Inhibitors and Substrates of Cytochrome P450 2D6 (AID 891); conditions: recombinant CYP2D6, luciferin-ME EGE luminescence; series mostly up to 57.1 µM; note: potency is the fitted concentration of half-maximal effect; nearly all actives have a fitted effect of over 60% in size
# How it was run: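 Luminescent read-out of luciferin formed by 5 nM human CYP2D6 demethylating 30 uM Luciferin-ME EGE (Km level) over 60 min at room temperature after NADPH regeneration addition. Data normalized to full inhibition by 1.43 uM quinidine.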
# [20] = measured here: cell count channel max response
# [21] = measured here: lipid channel max response
# Cytochrome P450 1A2 (Homo sapiens), sequence (P05177 whole entry, looked up): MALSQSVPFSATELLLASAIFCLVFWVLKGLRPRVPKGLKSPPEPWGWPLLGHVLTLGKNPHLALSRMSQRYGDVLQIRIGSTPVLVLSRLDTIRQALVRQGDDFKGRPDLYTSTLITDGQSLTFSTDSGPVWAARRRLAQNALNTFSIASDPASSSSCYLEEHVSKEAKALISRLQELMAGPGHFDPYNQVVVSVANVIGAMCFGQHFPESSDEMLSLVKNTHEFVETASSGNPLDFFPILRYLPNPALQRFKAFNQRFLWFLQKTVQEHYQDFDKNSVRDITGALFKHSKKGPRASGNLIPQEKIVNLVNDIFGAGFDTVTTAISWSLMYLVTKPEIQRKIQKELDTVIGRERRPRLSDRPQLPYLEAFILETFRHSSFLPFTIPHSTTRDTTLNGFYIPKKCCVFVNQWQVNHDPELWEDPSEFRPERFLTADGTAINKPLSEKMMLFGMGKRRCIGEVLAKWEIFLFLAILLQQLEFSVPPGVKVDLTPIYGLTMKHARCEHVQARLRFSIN
# 3',5'-cyclic-AMP phosphodiesterase 4B (Homo sapiens), sequence (Q07343 whole entry, looked up): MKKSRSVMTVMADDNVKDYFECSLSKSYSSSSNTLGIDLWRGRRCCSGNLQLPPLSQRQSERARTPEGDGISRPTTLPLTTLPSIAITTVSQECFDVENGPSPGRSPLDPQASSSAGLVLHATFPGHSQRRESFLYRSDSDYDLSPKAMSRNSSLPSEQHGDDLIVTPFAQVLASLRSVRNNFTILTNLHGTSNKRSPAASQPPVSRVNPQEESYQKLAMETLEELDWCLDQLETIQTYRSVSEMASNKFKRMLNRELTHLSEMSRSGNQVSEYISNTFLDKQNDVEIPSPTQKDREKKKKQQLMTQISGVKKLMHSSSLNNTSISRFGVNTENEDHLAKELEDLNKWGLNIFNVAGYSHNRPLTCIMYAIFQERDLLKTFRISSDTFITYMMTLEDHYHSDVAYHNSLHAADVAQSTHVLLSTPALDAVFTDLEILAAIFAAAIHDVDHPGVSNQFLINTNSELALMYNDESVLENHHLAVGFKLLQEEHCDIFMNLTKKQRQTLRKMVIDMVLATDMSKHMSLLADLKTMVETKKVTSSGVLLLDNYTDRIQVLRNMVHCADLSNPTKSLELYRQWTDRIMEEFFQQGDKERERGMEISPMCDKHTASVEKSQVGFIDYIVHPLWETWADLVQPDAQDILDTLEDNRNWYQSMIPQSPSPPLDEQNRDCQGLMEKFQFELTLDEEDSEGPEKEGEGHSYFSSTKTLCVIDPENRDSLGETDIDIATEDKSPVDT
# Cytochrome P450 3A4 (Homo sapiens), sequence (P08684 whole entry, looked up): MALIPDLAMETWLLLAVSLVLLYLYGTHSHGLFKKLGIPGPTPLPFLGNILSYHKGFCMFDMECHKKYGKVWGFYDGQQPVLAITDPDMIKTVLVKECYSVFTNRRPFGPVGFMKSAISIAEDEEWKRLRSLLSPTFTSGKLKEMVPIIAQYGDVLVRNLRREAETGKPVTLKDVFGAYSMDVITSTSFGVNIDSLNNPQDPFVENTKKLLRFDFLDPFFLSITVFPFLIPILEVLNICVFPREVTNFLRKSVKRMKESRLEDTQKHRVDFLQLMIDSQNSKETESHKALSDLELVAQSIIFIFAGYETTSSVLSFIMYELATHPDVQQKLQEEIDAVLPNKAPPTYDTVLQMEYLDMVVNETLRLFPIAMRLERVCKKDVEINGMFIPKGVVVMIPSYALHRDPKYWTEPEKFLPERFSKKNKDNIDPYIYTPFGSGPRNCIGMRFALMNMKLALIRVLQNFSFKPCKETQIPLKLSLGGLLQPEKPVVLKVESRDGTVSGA
# Glucocorticoid receptor (Homo sapiens), sequence (P04150 whole entry, looked up, the tested form may be a part): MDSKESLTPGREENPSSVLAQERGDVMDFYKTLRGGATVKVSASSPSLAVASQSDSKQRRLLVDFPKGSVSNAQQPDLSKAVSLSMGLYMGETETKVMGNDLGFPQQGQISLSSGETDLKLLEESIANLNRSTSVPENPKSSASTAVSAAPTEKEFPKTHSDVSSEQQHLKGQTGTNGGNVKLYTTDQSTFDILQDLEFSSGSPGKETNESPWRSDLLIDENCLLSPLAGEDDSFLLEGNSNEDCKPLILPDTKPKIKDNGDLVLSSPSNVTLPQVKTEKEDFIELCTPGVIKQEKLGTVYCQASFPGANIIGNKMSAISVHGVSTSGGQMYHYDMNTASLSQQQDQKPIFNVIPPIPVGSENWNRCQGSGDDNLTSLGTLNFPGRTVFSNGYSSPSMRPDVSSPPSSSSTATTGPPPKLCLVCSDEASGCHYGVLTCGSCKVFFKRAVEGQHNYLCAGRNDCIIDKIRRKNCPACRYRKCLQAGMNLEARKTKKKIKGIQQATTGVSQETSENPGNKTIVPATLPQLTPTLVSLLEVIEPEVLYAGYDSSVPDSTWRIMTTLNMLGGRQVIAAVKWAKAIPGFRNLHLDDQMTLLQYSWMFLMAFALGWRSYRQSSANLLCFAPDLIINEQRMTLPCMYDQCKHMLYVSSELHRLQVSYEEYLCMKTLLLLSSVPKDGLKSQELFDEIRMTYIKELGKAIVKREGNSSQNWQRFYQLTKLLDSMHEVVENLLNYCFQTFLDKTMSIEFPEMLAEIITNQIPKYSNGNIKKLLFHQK
# Dual specificity protein kinase CLK4 (Homo sapiens), sequence (Q9HAZ1 whole entry, looked up): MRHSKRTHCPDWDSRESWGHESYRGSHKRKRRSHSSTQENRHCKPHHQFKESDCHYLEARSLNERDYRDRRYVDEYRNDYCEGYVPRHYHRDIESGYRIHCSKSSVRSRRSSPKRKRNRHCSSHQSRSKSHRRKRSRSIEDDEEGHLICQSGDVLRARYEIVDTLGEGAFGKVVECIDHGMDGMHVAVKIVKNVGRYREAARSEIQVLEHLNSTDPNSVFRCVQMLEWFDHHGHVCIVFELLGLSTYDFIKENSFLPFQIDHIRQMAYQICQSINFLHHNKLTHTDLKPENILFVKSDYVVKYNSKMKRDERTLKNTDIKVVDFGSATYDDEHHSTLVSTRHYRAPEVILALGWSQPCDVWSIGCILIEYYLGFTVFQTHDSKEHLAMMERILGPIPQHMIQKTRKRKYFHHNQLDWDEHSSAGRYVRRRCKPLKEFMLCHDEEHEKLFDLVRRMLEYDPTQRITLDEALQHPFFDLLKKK
# Ubiquitin carboxyl-terminal hydrolase 1 (Homo sapiens), sequence (O94782 whole entry, looked up): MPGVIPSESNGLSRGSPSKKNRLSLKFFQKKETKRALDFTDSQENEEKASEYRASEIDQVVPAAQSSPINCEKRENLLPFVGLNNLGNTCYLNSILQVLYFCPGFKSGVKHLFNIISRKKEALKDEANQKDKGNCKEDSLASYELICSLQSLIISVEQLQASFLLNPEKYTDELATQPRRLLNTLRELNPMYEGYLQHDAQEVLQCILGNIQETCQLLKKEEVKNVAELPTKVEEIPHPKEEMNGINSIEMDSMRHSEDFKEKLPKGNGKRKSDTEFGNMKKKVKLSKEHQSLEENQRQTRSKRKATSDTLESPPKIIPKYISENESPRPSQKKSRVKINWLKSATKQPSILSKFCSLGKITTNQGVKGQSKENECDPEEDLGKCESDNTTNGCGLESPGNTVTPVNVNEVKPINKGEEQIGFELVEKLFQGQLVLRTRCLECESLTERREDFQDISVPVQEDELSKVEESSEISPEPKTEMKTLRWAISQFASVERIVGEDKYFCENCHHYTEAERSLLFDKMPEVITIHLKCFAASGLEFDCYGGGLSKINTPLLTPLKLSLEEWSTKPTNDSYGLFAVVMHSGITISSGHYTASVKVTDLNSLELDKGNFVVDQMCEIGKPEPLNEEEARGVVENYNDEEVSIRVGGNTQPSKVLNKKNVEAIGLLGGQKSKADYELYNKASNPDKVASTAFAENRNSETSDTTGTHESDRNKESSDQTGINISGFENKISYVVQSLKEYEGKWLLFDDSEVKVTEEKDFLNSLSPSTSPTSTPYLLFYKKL
# Lysosomal acid glucosylceramidase (Homo sapiens), sequence (P04062 whole entry, looked up): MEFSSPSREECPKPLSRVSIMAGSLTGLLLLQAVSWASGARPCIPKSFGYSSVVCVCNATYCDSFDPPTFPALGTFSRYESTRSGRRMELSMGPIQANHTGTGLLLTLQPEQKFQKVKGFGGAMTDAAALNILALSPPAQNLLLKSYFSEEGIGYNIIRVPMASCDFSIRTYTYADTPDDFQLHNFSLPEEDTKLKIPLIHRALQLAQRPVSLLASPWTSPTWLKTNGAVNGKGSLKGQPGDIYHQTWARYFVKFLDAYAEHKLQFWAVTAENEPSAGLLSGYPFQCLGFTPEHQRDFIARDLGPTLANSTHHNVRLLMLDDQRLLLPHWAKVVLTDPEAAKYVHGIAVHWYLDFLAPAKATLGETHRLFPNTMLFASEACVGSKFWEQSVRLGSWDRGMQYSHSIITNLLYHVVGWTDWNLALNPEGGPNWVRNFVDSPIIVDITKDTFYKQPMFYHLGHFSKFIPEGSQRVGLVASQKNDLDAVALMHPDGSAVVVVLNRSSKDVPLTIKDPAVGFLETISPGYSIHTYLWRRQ
# Cytochrome P450 2C9 (Homo sapiens), sequence (P11712 whole entry, looked up): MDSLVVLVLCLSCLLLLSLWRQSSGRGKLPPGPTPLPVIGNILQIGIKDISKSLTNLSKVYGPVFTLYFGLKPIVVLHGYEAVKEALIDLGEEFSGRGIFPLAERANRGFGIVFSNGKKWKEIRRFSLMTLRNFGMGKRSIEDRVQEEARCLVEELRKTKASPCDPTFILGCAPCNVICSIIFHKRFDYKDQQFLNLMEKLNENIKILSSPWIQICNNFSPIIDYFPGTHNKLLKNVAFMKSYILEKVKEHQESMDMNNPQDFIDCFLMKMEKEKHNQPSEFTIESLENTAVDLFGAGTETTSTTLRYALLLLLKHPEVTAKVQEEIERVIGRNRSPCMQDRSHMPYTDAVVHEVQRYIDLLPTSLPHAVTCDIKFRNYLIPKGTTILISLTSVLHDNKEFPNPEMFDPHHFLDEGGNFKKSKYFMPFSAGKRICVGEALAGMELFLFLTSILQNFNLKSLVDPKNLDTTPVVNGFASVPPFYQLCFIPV
compound,measurement,setting,value
O=c1c(-c2ccc(Cl)cc2)nc2cnc(N3CCOCC3)nc2n1-c1ccccc1,Potency,[1],> 11.4 µM (inactive)
same,Potency,[2],2 µM (active)
same,Potency,[3],> 9.22 µM (inactive)
same,Potency,[4],> 46 µM (inactive)
same,outcome,[5],inactive
same,Potency,[6],inactive
same,Potency,[7],inactive
same,"activity change, negative = inhibition",[8],-3% (inactive)
same,max response,[8]; [20],25.3%
same,max response,[8]; [21],19.1%
same,Potency,[9],inactive
same,Potency,[10],inactive
same,Potency,[11],inactive
same,Potency,[12],inactive
CN1CCN(c2ncc3nc(-c4cccc(C#N)c4)c(=O)n(Cc4ccc(F)cc4)c3n2)CC1,Potency,[1],> 11.4 µM (inactive)
same,Potency,[2],inactive
same,Potency,[4],> 46 µM (inactive)
same,outcome,[5],inactive
same,Potency,[6],inactive
same,Potency,[13],inactive
same,Potency,[14],3.16 µM (active)
same,"activity change, negative = inhibition",[8],-3.63% (inactive)
same,max response,[8]; [20],1.09%
same,max response,[8]; [21],-4.23%
same,Potency,[9],inactive
same,Potency,[10],inactive
same,Potency,[11],inactive
same,Potency,[15],inactive
same,Potency,[12],inactive
CN(C)Cc1ccccc1-c1cncnc1Nc1ccccc1,Potency,[1],> 11.4 µM (inactive)
same,"activity change, negative = inhibition",[16],7.98% (inactive)
same,"activity, negative = inhibition",[17],13.5% (inactive)
same,Potency,[3],> 46 µM (inactive)
same,Potency,[4],> 46 µM (inactive)
same,outcome,[5],inactive
same,Potency,[6],inactive
same,"activity change, negative = inhibition",[8],5.53% (inactive)
same,max response,[8]; [20],18.6%
same,max response,[8]; [21],26.9%
same,Potency,[9],inactive
same,Potency,[10],inactive
same,Potency,[11],inactive
same,Potency,[15],inactive
same,Potency,[12],inactive
Cc1nc2cnc(N3CCOCC3)nc2n(C2CC2)c1=O,Potency,[1],> 11.4 µM (inactive)
same,"activity change, negative = inhibition",[16],-11.6% (inactive)
same,"activity change, negative = inhibition",[18],-11.7% (inactive)
same,"activity, negative = inhibition",[17],-3.09% (inactive)
same,Potency,[3],> 9.22 µM (inactive)
same,Potency,[4],> 46 µM (inactive)
same,outcome,[5],inactive
same,Potency,[6],inactive
same,Potency,[13],inactive
same,"activity change, negative = inhibition",[8],7% (inactive)
same,max response,[8]; [20],18%
same,max response,[8]; [21],23.9%
same,Potency,[9],inactive
same,Potency,[10],inactive
same,Potency,[11],inactive
same,Potency,[15],inactive
same,Potency,[12],inactive
COc1ccc(Oc2ncc3nc(-c4ccc(OC)cc4)c(=O)n(C4CC4)c3n2)cc1,Potency,[1],> 11.4 µM (inactive)
same,"activity change, negative = inhibition",[16],-17.1% (inactive)
same,"activity change, negative = inhibition",[18],18.7% (inactive)
same,"activity, negative = inhibition",[17],-1.53% (inactive)
same,Potency,[3],> 9.22 µM (inactive)
same,Potency,[4],> 46 µM (inactive)
same,outcome,[5],inactive
same,Potency,[6],inactive
same,activation,[14],12.9% (inactive)
same,"activity change, negative = inhibition",[8],-0.219% (inactive)
same,max response,[8]; [20],4.42%
same,max response,[8]; [21],-0.829%
same,Potency,[9],inactive
same,Potency,[10],inactive
same,Potency,[11],inactive
same,Potency,[15],inactive
same,Potency,[12],inactive
CNc1nc(-c2ccccc2CN(C)C)nc2ccccc12,Potency,[1],> 11.4 µM (inactive)
same,Potency,[2],3.16 µM (active)
same,"activity change, negative = inhibition",[18],-2.05% (inactive)
same,"activity, negative = inhibition",[17],17.3% (inactive)
same,Potency,[3],> 46 µM (inactive)
same,Potency,[4],> 46 µM (inactive)
same,outcome,[5],inactive
same,Potency,[13],inactive
same,Potency,[19],3.98 µM (active)
same,"activity change, negative = inhibition",[8],1.92% (inactive)
same,max response,[8]; [20],7.86%
same,max response,[8]; [21],7.77%
same,Potency,[9],inactive
same,Potency,[10],inactive
same,Potency,[11],inactive
same,Potency,[15],inactive
same,Potency,[12],inactive
